From PubChem BioAssay (NCATS) come the findings set out here.

Assay [1] can be described thus: qHTS Assay for Identifying Gametocytocidal Compounds (AID 743244; active means well fitted curve in the direction sought with a large enough effect; an effect the other way counts as inactive or inconclusive;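 further: on the % scale 0 is the no-effect control and ±100 the full control effect; actives lower the fluorescent signal which means gametocytes are killed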). To be noted: P. falciparum 3D7 stage III-V gametocytes, alamarBlue, 72 h; max response: stronger effect = lower value. Put shortly:
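In this qHTS viability screen, late-stage 3D7 gametocytes are incubated with compound for 72 h, then with alamarBlue for 24 h; reduced resorufin fluorescence marks killing.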

The conditions of assay [2]: Ebola virus entry assay, blue channel fluorescence.
For assay [3] the following is noted: Ebola virus entry assay, green fluorescence channel.
The conditions of assay [4]: Ebola virus entry assay, ratio channel readout.
For assay [5] the following is noted: Ebola virus entry assay, blue channel fluorescence. The source holds these as a separate data set.
The nature of assay [6]: qHTS assay for cell viability of HEK293 cells (AID 743288; active means well fitted curve in the direction sought with a large enough effect; an effect the other way counts as inactive or inconclusive; further: on the % scale 0 is the no-effect control and ±100 the full control effect; nearly all actives have a fitted effect of over 50% in size). Particulars: ATP luminescence (CellTiter-Glo), 18 h, stronger effect = lower value. Put shortly: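 Parental HEK293 cells were seeded at 2,000 cells/well, rested at least 5 h at 37 C, then exposed to compounds in DMSO for 18 h at 37 C. Viability was read as ATP-dependent luciferase luminescence after 30 min at room temperature.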
(In general: qHTS replaces the single test concentration by a dilution series.)

A short description of assay [7]: qHTS assay for cell viability of the p53RE-bla HCT-116 cell line (AID 743292; active means well fitted curve in the direction sought with a large enough effect; an effect the other way counts as inactive or inconclusive; further: on the % scale 0 is the no-effect control and ±100 the full control effect; nearly all actives have a fitted effect of over 55% in size). Summed up: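 Intracellular ATP of p53RE-bla HCT-116 cells measured by luciferase luminescence following 16 h compound incubation at 37 C; DMSO-only wells served as vehicle controls.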
The target of assay [8] is T1, Hexokinase-4 (Homo sapiens) + Glucokinase regulatory protein (Homo sapiens) (UniProt P35557+Q14397). Description: qHTS assay for inhibitors of recombinant human GCK-GKRP interaction: ADP-Glo assay (AID 743206; active means well fitted curve in the direction sought with a large enough effect; an effect the other way counts as inactive or inconclusive;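 further: plate controls were DMSO plus enzyme for no effect and no enzyme for full effect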). Summed up:
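GST-GCK and FLAG-GKRP (15 nM each in the dispensed mix, with 2 uM S6P) react with 0.4 mM ATP and 5 mM glucose (final) in Hepes pH 7.6 for 60 min at room temperature. ADP is measured by ADP-Glo luminescence.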

The target of assay [9] is T1, Hexokinase-4 (Homo sapiens) + Glucokinase regulatory protein (Homo sapiens). Kind of assay: qHTS assay for inhibitors of recombinant human GCK-GKRP interaction: HTRF assay (AID 743207; active means well fitted curve in the direction sought with a large enough effect; an effect the other way counts as inactive or inconclusive;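 further: 0% = DMSO with GCK present and -100% = DMSO wells lacking GCK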). Put shortly: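 GST-GCK and FLAG-GKRP (5 nM each) were combined with 2 uM S6P in pH 7.1 Hepes/MgCl2/KCl/DTT buffer, then compound and anti-FLAG XL665/anti-GST K antibodies were added. After 60 min at room temperature, HTRF 665/615 nm emission was read.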

The nature of assay [10]: qHTS profiling for inhibitors of Plasmodium falciparum (3D7) proliferation (AID 743322).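 Further: infected erythrocytes exposed to compound for 72 h before lysis; 100% = DMSO vehicle wells and 0% = 0.29 µM artemisinin.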 To be noted: P. falciparum 3D7 proliferation; at 28.7 µM (top of the series). Put shortly:
(§1)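 Erythrocytes infected with P. falciparum (0.3% parasitemia, 2.5% hematocrit) incubated with compounds 72 h at 37 C, 5% CO2. Lysis with saponin/Triton buffer containing SYBR Green I, overnight at room temperature in the dark; DNA fluorescence (485/535 nm) normalised to 0.29 uM artemisinin and DMSO.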

Assay [11] is described as follows: qHTS profiling for inhibitors of Plasmodium falciparum (DD2) proliferation (AID 743323). To be noted: lower = more inhibition; at 28.7 µM (top of the series). Summed up:
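Parasite proliferation measured via DNA-dye fluorescence, as uninfected erythrocytes lack DNA. Cultures at 0.3% parasitemia and 2.5% hematocrit incubated 72 h with compound; signal scaled between vehicle and 0.29 uM artemisinin wells.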

Assay [12] can be described thus: qHTS profiling of the MIPE4 collection as inhibitors of Plasmodium falciparum (3D7) proliferation (AID 743344).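 Further: scaled between DMSO vehicle wells and 0.29 µM artemisinin as full inhibition.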 Particulars: P. falciparum 3D7 in erythrocytes, SYBR Green DNA fluorescence, 72 h; at 28.5 µM (top of the series) unless noted. Put shortly: as §1
Assay [13] is described as follows: qHTS profiling of the MIPE4 collection as inhibitors of Plasmodium falciparum (DD2) proliferation (AID 743345). To be noted: P. falciparum Dd2 in erythrocytes, SYBR Green DNA, 72 h; at 28.5 µM (top of the series) unless noted. Summed up:
as §1

For assay [14] the following is noted: Ebola virus entry assay, blue channel fluorescence. This is another data set of the same source.
For assay [15] the following is noted: Ebola virus entry assay, ratio channel.
The conditions of assay [16]: Ebola virus entry assay, green channel fluorescence.
The conditions of assay [17]: Ebola virus entry assay, reporter ratio channel; AC50: Channel type: primary unless noted; outcome: Channel type: primary unless noted.

Where “and” joins values, the source holds several entries; their conditions need not be identical. Identical values can stand only once. Records with an inconclusive call do not appear. For some of these results: Potency and affinity values are given separately. Calls of active or inactive are those of the source.

Broadly, the AC50 is the concentration giving half of the maximal activity seen.

T1 sequence (P35557 whole entry, looked up): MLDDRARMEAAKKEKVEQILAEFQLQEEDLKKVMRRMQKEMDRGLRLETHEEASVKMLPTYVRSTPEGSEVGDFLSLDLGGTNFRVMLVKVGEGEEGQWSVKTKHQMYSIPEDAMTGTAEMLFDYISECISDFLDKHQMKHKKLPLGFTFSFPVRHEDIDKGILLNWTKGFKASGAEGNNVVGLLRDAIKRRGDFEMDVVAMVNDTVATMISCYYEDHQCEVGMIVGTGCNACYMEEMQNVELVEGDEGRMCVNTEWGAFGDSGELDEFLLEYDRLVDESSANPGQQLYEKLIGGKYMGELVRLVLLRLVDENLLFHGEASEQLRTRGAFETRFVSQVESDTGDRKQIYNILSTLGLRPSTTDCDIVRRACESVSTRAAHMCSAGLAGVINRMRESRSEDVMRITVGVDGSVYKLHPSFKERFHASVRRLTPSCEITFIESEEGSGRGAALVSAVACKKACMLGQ
T1 sequence (Q14397 whole entry, looked up): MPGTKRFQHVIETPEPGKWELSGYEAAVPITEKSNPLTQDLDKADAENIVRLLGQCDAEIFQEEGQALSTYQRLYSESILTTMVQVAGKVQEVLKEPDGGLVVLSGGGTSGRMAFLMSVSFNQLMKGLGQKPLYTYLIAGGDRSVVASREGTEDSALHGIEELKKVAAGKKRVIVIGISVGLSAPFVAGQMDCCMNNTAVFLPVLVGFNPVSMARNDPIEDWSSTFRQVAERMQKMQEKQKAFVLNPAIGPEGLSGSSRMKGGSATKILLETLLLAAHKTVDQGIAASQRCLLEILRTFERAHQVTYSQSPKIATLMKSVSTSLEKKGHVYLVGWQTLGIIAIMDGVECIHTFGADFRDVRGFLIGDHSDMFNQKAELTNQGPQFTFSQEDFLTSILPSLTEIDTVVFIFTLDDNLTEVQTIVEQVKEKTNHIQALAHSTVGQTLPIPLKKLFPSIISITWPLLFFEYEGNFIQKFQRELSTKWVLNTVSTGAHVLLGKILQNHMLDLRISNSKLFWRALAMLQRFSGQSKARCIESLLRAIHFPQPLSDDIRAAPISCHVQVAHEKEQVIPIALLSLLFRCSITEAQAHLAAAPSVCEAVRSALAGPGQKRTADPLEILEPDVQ

Take `CN[C@@H](C)Cc1ccccc1`: the max response in [1] was 5.78% (inactive). For the same molecule, the result in assay [2], in assay [3], in assay [4] and in [5] was inactive.

As to `NC(=O)[C@@H]1CCCN1C(=O)[C@H](Cc1cnc[nH]1)NC(=O)[C@@H]1CCC(=O)N1`, the molecule was called inactive in [2], in assay [3], in [4] and in [5].

With `CC(C)CN(C[C@@H](O)[C@H](Cc1ccccc1)NC(=O)O[C@@H]1CCOC1)S(=O)(=O)c1ccc(N)cc1`, the molecule was called inactive in [2], in [3], in assay [4] and in assay [5].

As for `O=C1Nc2ccc(Cl)cc2C(c2ccccc2Cl)=NC1O` (stereo unspecified), the max response in assay [1] was 16.1% (inactive). In addition, the molecule was classed as inactive in assay [2], in [3], in [4] and in assay [5].

For `O=P(O)(O)C(Sc1ccc(Cl)cc1)P(=O)(O)O`, the call in assay [2], in assay [3], in assay [4] and in assay [5] was inactive.

Regarding `CC(CCc1ccccc1)NCC(O)c1ccc(O)c(C(N)=O)c1` (stereo unspecified), the molecule was called inactive in assay [2], in assay [3], in assay [4] and in assay [5].

Turning to `COC(=O)C(c1ccccc1)C1CCCCN1` (stereo unspecified), the max response in assay [1] was -2.03% (inactive); in assay [6], -2.58% (inactive) and -3.35% (inactive). For the same molecule, the Potency result in [7] was “inactive”. The outcome in [2], in assay [3], in assay [4] and in assay [5] was inactive.

Consider `O=P1(N(CCCl)CCCl)NCCCO1` (stereo unspecified), for which the result in assay [8] and in [9] was inactive. Also, the remaining parasite growth % (stronger effect = lower value) in [10] was 108% and 105%. Also, in assay [11], the activity, percent of control is 108% and 125%. For the same molecule, the parasite growth, % of DMSO control in assay [12] was determined as 42.1%. Also, the parasite growth remaining, % of DMSO control (lower = more inhibition) in assay [13] was 54.1%.

In assay [12], `C[C@](O)(CS(=O)(=O)c1ccc(F)cc1)C(=O)Nc1ccc(C#N)c(C(F)(F)F)c1` came in with a parasite growth, % of DMSO control of 22%. The molecule further showed a parasite growth remaining, % of DMSO control (lower = more inhibition) in [13] of 93.2%.

With `CNCC(=O)c1ccc(O)c(O)c1`, the max response in assay [1] was 39.9% (inactive). The call in [14], in [15], in assay [16] and in [17] was inactive.

`Cn1c(=O)c2c(ncn2CC(=O)O)n(C)c1=O`: the call in [14], in [15], in assay [16] and in assay [17] was inactive.

Consider `COc1cc(CC(C)N)cc(OC)c1OC` (stereo unspecified), for which the max response in [1] is 4.71% (inactive). The result in [14], in assay [15], in [16] and in assay [17] was inactive.

On to `CC(=O)CC(c1ccc([N+](=O)[O-])cc1)c1c(O)c2ccccc2oc1=O` (stereo unspecified), for which the call in assay [14], in assay [15], in assay [16] and in assay [17] was inactive.

`CCCCCCCCCCCCCCCCOP(=O)([O-])OCC[N+](C)(C)C`: the result in assay [14], in [15], in assay [16] and in assay [17] was inactive.

Turning to `O=C(/C=C/c1ccccc1)OCc1ccccc1`, the result in [14], in assay [15], in assay [16] and in assay [17] was inactive.

As for `CC(C)C(=O)c1c(C(C)C)nn2ccccc12`, the molecule was classed as inactive in assay [14], in assay [15], in [16] and in assay [17].

Regarding `CCOc1ccc(NS(=O)(=O)c2ccc(N)cc2)nn1`, the max response in [1] was 42.3% (inactive). In addition, the molecule was classed as inactive in [14], in assay [15], in [16] and in assay [17].

As to `Cc1ccc(Cl)c(Nc2ccccc2C(=O)O)c1Cl`, the molecule was called inactive in [14], in assay [15], in assay [16] and in assay [17].

As to `CCOC(=O)O[C@]1(C(=O)OCCl)CC[C@H]2[C@@H]3CCC4=CC(=O)C=C[C@]4(C)[C@H]3[C@@H](O)C[C@@]21C`, the molecule was called inactive in assay [14], in assay [15], in assay [16] and in assay [17].

In the case of `CNC(=O)c1c(I)c(NC(C)=O)c(I)c(C(=O)O)c1I`, the result in assay [14], in assay [15], in [16] and in assay [17] was inactive.

Turning to `CN(C)c1ccc2nc3ccc(=[N+](C)C)cc-3sc2c1`, the molecule was called inactive in [14], in assay [15], in assay [16] and in assay [17].

With `O=C1C(O)=C(O)C(=O)C(O)=C1O`, the outcome in assay [14], in assay [15], in assay [16] and in assay [17] was inactive.

For the molecule `Cc1oc(=O)oc1CN1CCN(c2cc3c(cc2F)c(=O)c(C(=O)O)c2n3C(C)S2)CC1` (stereo unspecified), the call in [14], in assay [15], in assay [16] and in [17] was inactive.

In the case of `c1ccc(-c2nc[nH]c2-c2ccccc2)cc1`, the AC50 in assay [14] was 35.5 µM (active). In addition, the outcome in assay [15], in assay [16] and in assay [17] was inactive.

On to `CC(=O)NC1CCSC1=O` (stereo unspecified), for which, in assay [1], the max response is -2.2% (inactive) and 7.47% (inactive). Also, the molecule was called inactive in assay [14], in assay [15], in assay [16] and in assay [17].

For the molecule `O=C(O)Cc1csc(-c2ccc(Cl)cc2)n1`, the molecule was classed as inactive in assay [14], in assay [15], in assay [16] and in assay [17].

As to `CCCNC(C)C(=O)Nc1ccccc1C` (stereo unspecified), the outcome in assay [14], in assay [15], in assay [16] and in assay [17] was inactive.

Turning to `CC(C(=O)c1ccccc1)N(C)C` (stereo unspecified), the molecule was classed as inactive in assay [14], in assay [15], in assay [16] and in assay [17].

For the molecule `CC1CC(OC(=O)c2ccccc2O)CC(C)(C)C1` (stereo unspecified), the molecule was called inactive in [14], in assay [15], in assay [16] and in assay [17].

Consider `O=C(O)[C@@H]1CSCN1`, for which the result in assay [14], in [15], in assay [16] and in assay [17] was inactive.

Regarding `Cc1ncsc1CCCl`, the outcome in [8], in assay [9], in assay [14], in assay [15], in assay [16] and in [17] was inactive. For the same molecule, the max response in assay [1] was 5.08% (inactive) and 26.9% (inactive).
